Screens: PubChem, several laboratories
CF NFkB block = inhibitors of PAF-induced NF-kB signaling, primary screen, cell-based, GFP fluorescence, uHTS | KKLEB NF-kB-GFP reporter, GFP fluorescence overnight | inhibition, % at 5 µM | 0.86% of 360,000 active | AID 588850, 2011;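 active = at least 50% inhibition at 5 µM, scaled per plate between neutral and stimulator controls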;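 also: PAF is a Pseudomonas aeruginosa culture filtrate used as stimulus; plate controls were PAF-stimulated DMSO wells for no effect and unstimulated DMSO wells for full effect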
hiPSC survival = enhancers of single-cell hiPSC survival, primary screen, ATPlite luminescence | 100% = ROCK inhibitor wells, 0% = DMSO | survival enhancement, % at 20 µM | 0.044% of 360,000 active; in the data active = survival enhancement above about 18%;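 also: cells exposed to compounds for 16 hours before the ATP read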
LGR2 inh = inhibitors of bursicon-induced LGR2 CRE-luciferase signal, primary screen, cell-based, HEK293, CRE-luciferase reporter, bursicon stimulation. Drosophila bursicon receptor LGR2 (rickets). inhibition, % at 9.99 µM. 0.35% of 380,000 active. bursicon-stimulated, 4 h;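 active = drop in luminescence signal, shown as inhibition above about 50% in the replicate tests, limit read from the data, passing the limit was not always enough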;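 also: agonist challenge used bursicon conditioned medium at about half maximal strength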
HIF-2a inh = HIF-2a reporter inhibitors, primary screen, luminescence, 786-0 RCC cells. 786-0 RCC cells HIF-2a reporter, luciferase luminescence, overnight. inhibition, % at 18.8 µM. 0.72% of 360,000 active. AID 624352, 2012;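 active = inhibition of the luminescence signal of 40% or more relative to plate controls, in a single-dose primary screen at 18.75 µM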
KKLEB tox = cytotoxicity in KKLEB CF airway cells, primary screen, cytotoxicity control for CF NF-kB inhibitor project, cell-based, uHTS, fluorescence assay plates | KKLEB CF airway cells viability, ATPlite luminescence, overnight; hits give low values; cells stimulated with P. aeruginosa culture filtrate | activity change (cytotoxicity), % at 5 µM | 0.36% of 360,000 active | AID 602141, 2011;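 active = corrected activity change at or below -50% at 5 µM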
TWEAK-Fn14 inh = inhibitors of TWEAK-Fn14 signaling, primary screen, luciferase reporter cells, uHTS | TWEAK-stimulated Fn14 reporter cells, luciferase luminescence, 8 h | inhibition, % at 10 µM | 2% of 360,000 active; in the data active = inhibition above about 50%
An asterisk follows results filed as active; u = inconclusive; x = not tested or not shown. Compounds with a hit are over-represented: about 2.3% of the library has one in this group of screens.

SMILES | CF NFkB block | hiPSC survival | LGR2 inh | HIF-2a inh | KKLEB tox | TWEAK-Fn14 inh
Cc1ccc(Oc2cc([N+](=O)[O-])cc3c2C(=O)Nc2ccccc2O3)cc1 | 18.9 | 1.3 | -4.7 | -9.6 | -10.8 | 56.1*
CC(C)NC(=O)Nc1ccc2c(c1)C(=O)N([C@@H](C)CO)C[C@H](C)[C@@H](CN(C)C(=O)CCC(F)(F)F)OCCCC[C@H](C)O2 | x | x | 13.2 | x | x | x
CCCCC(CC)COC(=O)CCCCC(=O)OCC(CC)CCCC (stereo not drawn) | 4.5 | -0.2 | -2.5 | 15.1 | -14.0 | -3.9
COCC(=O)N1[C@H](CO)[C@@H](c2ccccc2)C12CN(C(=O)NC1CCCC1)C2 | x | x | -16.5 | x | x | x
CCCn1c(NC(=O)c2ccc(Cl)c(S(=O)(=O)N3CCCC3)c2)nc2ccccc21 | -4.3 | -2.2 | x | 12.3 | -7.0 | 60.3*
Cc1cc(C(=O)N/N=C/c2ccc(N(C)C)cc2)c2ccccc2n1 | -10.5 | -0.5 | 13.9 | -5.6 | -4.4 | 51.2*
Cc1cc(-c2ccc(C(C)C)c(S(=O)(=O)N3CCOc4ccccc43)c2)on1 | 8.5 | 0.1 | 10.5 | 17.0 | -4.4 | -6.8
COc1ccc2c3c(n(C)c2c1)[C@@H](CO)N(C(=O)c1ccccn1)CC31CCN(C(C)=O)CC1 | x | x | -31.9 | x | x | x
CN(C(=O)CN1C(=O)S/C(=C\c2ccccc2Cl)C1=O)C1CCS(=O)(=O)C1 (stereo not drawn) | -33.4 | 0.8 | 3.0 | 9.0 | 2.7 | 58.0*
O=C(C[C@@H]1C=C[C@H](NC(=O)Nc2ccc(C(F)(F)F)cc2)[C@@H](CO)O1)NCc1cccc(F)c1 | x | x | 7.3 | x | x | x
COc1ccc(NC(=O)c2ccc(Cl)nc2)cc1S(=O)(=O)N1CCOCC1 | 3.3 | -0.4 | -5.6 | 9.2 | -0.8 | 13.9
COc1ccc(N2CCN(C(=O)CCS(=O)(=O)c3ccc4c(c3)NC(=O)C(C)S4)CC2)cc1 (stereo not drawn) | -9.0 | 0.2 | 7.9 | 9.7 | 13.5 | -0.8
C[C@@H]1CCCCO[C@@H](CN(C)C(=O)Nc2ccc3c(c2)OCO3)[C@@H](C)CN([C@@H](C)CO)C(=O)c2cc(NC(=O)C3CCCCC3)ccc2O1 | x | x | 13.1 | x | x | x
CCCCCCCCSc1nnc(/N=C/N(C)C)s1 | 6.1 | 1.6 | 11.2 | 4.0 | 7.3 | -0.9
COc1ccc(C=CC(=O)c2c(OC)cc(OC)c(OC)c2O)cc1 | 8.0 | 6.9 | 38.4 | 3.5 | -15.1 | 67.9*
O=C1/C(=C/c2ccccc2F)SC(=S)N1CC(=O)N1CCCCC1c1cccnc1 (stereo not drawn) | 73.8* | -0.6 | 12.0 | 19.6 | -28.4 | -0.8
COc1ccc(-c2cc(CCCC(=O)NCc3ccccn3)no2)cc1 | 2.9 | -1.9 | -2.9 | -17.3 | -1.0 | 86.5*
O=C(N[C@@H]1CC[C@H](CCNS(=O)(=O)Cc2ccccc2)O[C@@H]1CO)c1cnccn1 | x | x | 8.9 | x | x | x
CC=Cc1ccc2n(c1=O)C[C@H]1[C@H](CO)[C@@H](C(=O)NCc3ccncn3)N(C(=O)NC3CCCC3)[C@@H]21 (mixture of isomers) | x | x | 10.1 | x | x | x
Cc1noc(C)c1NC(=O)N(C)C[C@@H]1OCCCC[C@@H](C)Oc2ccc(NC(=O)Nc3ccccc3)cc2C(=O)N([C@@H](C)CO)C[C@@H]1C | x | x | 5.1 | x | x | x
CCCCc1ccc(NC(=O)c2cnccn2)cc1 | -8.2 | -0.9 | 64.8* | -95.6 | -26.9 | 64.4*
COc1ccc(NC(=O)N(C)C[C@H]2Oc3ccc(NC(=O)Cc4cn(C)c5ccccc45)cc3C(=O)N([C@H](C)CO)C[C@H]2C)cc1 | x | x | -11.4 | x | x | x
CCCCCCC[C@@H](C/C=C/CCC(=O)N(C)C/C(=C/Cl)C/C(=C\C(=O)N1CC(OC)=CC1=O)OC)OC | 54.4* | 34.8* | -0.6 | 8.5 | -60.8* | 16.7
CCN(CC)S(=O)(=O)c1ccc2[nH]cc(C(=O)NCCC3=CCCCC3)c(=O)c2c1 | -3.5 | 2.3 | x | 18.4 | -4.8 | 58.5*
C[C@@H]1CCCCO[C@H](CN(C)C)[C@@H](C)CN([C@@H](C)CO)C(=O)c2cc(NC(=O)c3ccccc3)ccc2O1 | x | x | -8.7 | x | x | x
SMILES | CF NFkB block | hiPSC survival | LGR2 inh | HIF-2a inh | KKLEB tox | TWEAK-Fn14 inh
O=C(C[C@@H]1CC[C@H](NC(=O)c2cccnc2)[C@@H](CO)O1)NCc1ccncn1 | x | x | 6.5 | x | x | x
C=CCN=C(NC#N)SCC(=O)c1cccc(OC)c1 | 60.9* | -0.8 | -18.8 | -178.1 | -19.9 | 19.9
COc1ccc(-c2cc3cc(F)ccc3cn2)cc1 | -2.2 | -1.7 | -10.4 | -183.4 | 3.9 | 24.0
Clc1ccc(-c2nnc(CSc3nnc(-c4cccs4)n3Cc3ccccc3)o2)cc1 | -1.4 | -2.0 | 19.6 | 17.7 | 4.4 | 63.6*
CN(C)C(=O)C[C@@H]1CC[C@H]2[C@H](COc3ccc(NC(=O)NCc4ccccc4)cc3C(=O)N2C)O1 | x | x | 5.4 | x | x | x
Cc1ccc(NC(=S)NNC(=S)Nc2cccc(C(F)(F)F)c2)cc1 | 2.6 | 0.0 | x | -51.2 | -21.5 | -33.0
CCN(c1ccccc1)S(=O)(=O)c1cccc(C(=O)OCC(=O)c2c(N)n(C)c(=O)n(C)c2=O)c1 | 22.4 | 3.5 | 0.8 | 7.8 | -2.7 | 0.8
COc1ccc(-c2cn3cc(C)ccc3n2)cc1OC | -15.2 | -4.2 | x | -135.7 | -19.5 | 44.7
N/C(=N\OC(=O)c1ccccc1)c1ccccn1 | -3.3 | -2.5 | 95.4* | -44.2 | -0.1 | 96.3*
O=C(COc1ccc(Br)cc1Cl)NC(=S)Nc1ccccn1 | 14.0 | -0.3 | -19.9 | -182.5 | -10.4 | 63.8*
O=C(Nc1nc(-c2ccccc2)c(C(=O)c2ccccc2)s1)c1ccc(S(=O)(=O)N2CCCCC2)cc1 | 35.8 | -0.8 | -2.2 | 14.1 | 0.4 | 51.5*
CC(=O)ON=C1C=CC(=C(C#N)c2ccccc2)C=C1 | 79.9* | -1.4 | 18.3 | -16.9 | -39.3 | 48.1
C[C@@H]1CN([C@@H](C)CO)C(=O)c2cccc(NS(=O)(=O)c3ccc(Cl)cc3)c2O[C@H]1CN(C)S(=O)(=O)c1cn(C)cn1 | x | x | 28.4 | x | x | x
CC(C)(C)OC(=O)NCc1ccc(CNC(=O)c2[nH]cnc2C(=O)Nc2ccccc2F)cc1 | 18.4 | 0.3 | u | 2.5 | -6.5 | 54.4*
CC1(C)CCCN(C(=O)c2ccc3c(c2NCCO)C(=O)c2ccccc2C3=O)C1 | -1.8 | -1.4 | 0.4 | 40.3* | -0.6 | 25.3
Cc1sc2ncnc(NCC3COc4ccccc4O3)c2c1C (stereo not drawn) | 10.9 | -1.7 | 11.9 | -26.5 | -2.4 | 57.5*
CC(C)C#Cc1cnc2c(c1)C(=O)N([C@H](C)CO)C[C@@H](C)[C@H](CN(C)C(=O)Cc1ccncc1)O2 | x | x | 8.4 | x | x | x
O=C(N/N=C1/CCc2ccccc21)C1CC1 | -11.7 | 0.7 | 3.8 | -80.6 | 2.3 | -2.4
COC1=C(N)C(=O)c2nc(C)ccc2C1=O | 57.3* | -2.4 | -7.1 | 1.3 | 2.8 | 30.8
C[C@@H]1CN([C@H](C)CO)S(=O)(=O)c2ccc(C#Cc3ccccn3)cc2O[C@H]1CN(C)Cc1ccccc1 | x | x | 2.7 | x | x | x
